An excerpt weighted towards active compounds, which were near 1.2% of everything screened.
BioA inh – BioA (M. tuberculosis) enzyme inhibition | AID 602481 | purified M. tuberculosis BioA enzyme, plate reader | inhibition, % at 9.99 µM | 360,000 tested, 0.096% active; in the data active = inhibition above about 40%
PfHsp40 yeast – rescue of PfHsp40-mediated yeast toxicity | S. cerevisiae expressing PfHsp40, growth rescue, ATP luminescence | growth rescue, % at 12.5 µM | 340,000 tested, 0.68% active | AID 504582; in the data active = growth rescue above about 28%, passing the limit was not always enough;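 also: yeast W303a lacking pdr1 and pdr3 grown in galactose medium; growth measured after three days at 30 °C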
FadD28 FP inh – M. tuberculosis FadD28 bisubstrate binding inhibition. AID 588549. 360,000 tested, 0.22% active. inhibition, % at 12.5 µM. FadD28 bisubstrate probe binding, fluorescence polarization; in the data active = inhibition above about 8.5%, passing the limit was not always enough
Y pestis TopoI – blocks Yersinia pestis topoisomerase I activity; Y. pestis Topo-I cleavage product accumulation, plate reader; activity, % at 10 µM; 360,000 tested, 0.064% active; AID 504884; in the data active = activity above about 50%, passing the limit was not always enough
TcdB GH inh – blocks C. difficile toxin B glycohydrolase activity. P18177. TcdB glycohydrolase enzymatic assay, plate reader. inhibition, % at 9.99 µM. 350,000 tested, 0.24% active. AID 652162; in the data active = inhibition above about 10%
PrP 5UTR inh – inhibition of PrP 5' UTR reporter expression. 340,000 tested, 0.35% active. cell-based PrP 5' UTR mRNA reporter, plate reader. AID 488862. inhibition, % (test concentration not listed); in the data active = inhibition above about 52%; also: 0 = median of the neutral control wells
* hit, by the source's call; · = not tested or not shown; ! = not confirmed by another sample.

SMILES	BioA inh	PfHsp40 yeast	FadD28 FP inh	Y pestis TopoI	TcdB GH inh	PrP 5UTR inh
Cc1noc(C)c1NC(=O)Nc1ccc2c(c1)C(=O)N([C@H](C)CO)C[C@H](C)[C@@H](CN(C)C)O2	0	·	·	·	0	·
CC1=C(C(=O)Nc2ccccc2)C(c2coc3ccccc3c2=O)C2=C(CCCC2=O)N1 (stereo not given)	·	1	-7	1	1	-8
COc1ccc(COC[C@@]23Oc4ccccc4[C@@H](NC(=O)N2C)[C@H]3COC(=O)c2ccc([N+](=O)[O-])cc2)cc1	0	·	·	·	1	·
Oc1c(Cl)cc(Cl)c2c1NCCC2	1	87*	2	-13	·	-15
O=C(c1nnsc1S(=O)(=O)c1ccc(Cl)cc1)N1CCOCC1	·	-1	-1	0	0	6
CNc1nc(C23CC4CC(CC(C4)C2)C3)cs1	·	0	-1	9	12*	-1
O=C(CSc1ccc(-c2ccccn2)nn1)NC1CCCC1	·	221*	-3	-11	1	-26
C[C@H]1CCCCO[C@H](CN(C)C(=O)Nc2ccc3c(c2)OCO3)[C@@H](C)CN([C@@H](C)CO)C(=O)c2cc(NC(=O)Nc3cccc4ccccc34)ccc2O1	-1	·	·	·	-1	·
Oc1ccc2c3c1O[C@H]1c4oc5ccccc5c4C[C@@]4(O)[C@@H](C2)N(CC2CC2)CC[C@]314	3	34*	0	11	-2	17
CC1(c2ccc3c(c2)OCO3)NC(=O)N(CC(=O)Nc2ccccc2[N+](=O)[O-])C1=O (stereo not given)	0	-1	-2	1	0	-6
O=C(c1cnc2ccc3ccccc3c2c1)c1cc(F)ccc1O	·	84*	-1	13	3	-24
COc1cc(OC)c(OC)cc1/C=C/c1ccnc2ccccc12	·	0	-2	31	19*	-5
O=C1NC(=O)C(=Cc2ccccc2[N+](=O)[O-])S1	4	1	-2	62*	2	-20
C[C@@H]1CN([C@@H](C)CO)C(=O)c2cc(NC(=O)C3CC3)ccc2O[C@@H]1CN(C)C(=O)Nc1cccc2ccccc12	4	·	·	·	0	·
CC(SCc1cc(=O)n2c([nH]c3ccccc32)c1C#N)C(=O)O (stereo not given)	0	1	10*	1	2	-32
Oc1ccc2c(ccc3[nH]cnc32)c1	·	0	1	7	17*	-9
C=CCn1c(SCn2nnc3ccccc3c2=O)nnc1-c1ccc(Br)cc1	0	114*	2	5	·	-15
O=C(Cc1ccccn1)NCC[C@@H]1CC[C@H](NS(=O)(=O)c2ccc(F)cc2)[C@@H](CO)O1	-1	·	·	·	0	·
O=C(COC(=O)Cc1ccccc1)Nc1ccc(SC(F)F)cc1	·	-1	-2	-4	1	-13
COc1ccc(C(=O)NC(=S)NNC(=O)c2ccccc2C)cc1	0	105*	-2	3	0	-17
CCN1CCN(C(=O)C2CCN(C(=O)Nc3ccccc3)CC2)CC1	0	-1	-3	-3	1	-7
O=C(CSc1ccc(-c2ccccn2)nn1)N1CCCC1	·	91*	0	-1	1	-13
C[C@H](CO)N1C[C@H](C)[C@@H](CN(C)C(=O)C2CCCCC2)Oc2cc(C3=CCCCC3)ccc2S1(=O)=O	0	·	·	·	1	·
O/N=C/c1cc(Br)ccc1OCc1ccc(F)cc1	2	0	-2	-9	·	-38
CC(=O)c1ccc(C(=O)N2CCCC(C(=O)c3cc(F)ccc3F)C2)s1 (stereo not given)	38	-1	-1	-4	-2	-39
SMILES	BioA inh	PfHsp40 yeast	FadD28 FP inh	Y pestis TopoI	TcdB GH inh	PrP 5UTR inh
COc1ccc(S(=O)(=O)N(C)C[C@@H]2Oc3ccc(NC(=O)NC4CCCCC4)cc3C(=O)N([C@@H](C)CO)C[C@H]2C)cc1	0	·	·	·	0	·
CCOc1ccc2[nH]c(C)cc(=O)c2c1	-1	0	0	-3	1	1
COc1cc(/C=N/n2c(-c3ccccc3)n[nH]c2=S)ccc1O	·	1	-2	0	18*	-22
Cc1ccc(CSCCNC(=O)c2ccc(Cl)c(S(=O)(=O)N3CCOCC3)c2)cc1	10	1	34*	12	·	-48
O=C(OCC#CCSc1nnc(-c2cccc3ccccc23)o1)c1ccc(Br)cc1	-6	-1	-4	13	2	-16
O=C(O)c1ccc(N/N=C/C=C/c2ccccc2)cc1	0	458*	3	-11	-1	-60
O=C(OCCN1CCCC1)C1(c2ccccc2)CCCC1	0	50*!	-6	-10	·	-14
CN(C)CC(=O)Nc1ccc2c(c1)[C@H]1C[C@@H](CC(=O)NCc3ccncc3)O[C@@H](CO)[C@H]1O2	-2	·	·	·	·	·
COc1ccc(/C=N/NC(=O)c2cccc([N+](=O)[O-])c2)cc1O	·	·	2	-5	1	-8
O=C(NC(=S)Nc1ccc(N2CCOCC2)cc1)c1ccccc1	2	0	-1	0	23*	-31
COc1ccc(C(=O)Nc2ccc3c(c2)C(=O)N(C)C[C@@H](OC)[C@H](C)CN(C(C)=O)[C@H](C)CO3)cc1	1	·	·	·	-2	·
CCCOC(=O)c1cc(-c2ccc(/C=C3/C(=O)N(C)C(=O)C(C#N)=C3C)o2)ccc1Cl	4	2	0	2	·	-52
COc1cccc(NC(=O)N[C@@H]2CC[C@@H](CC(=O)NCc3ccncn3)O[C@H]2CO)c1	0	·	·	·	0	·
COc1cc(OC)c(-c2c3cc(O)c(=O)cc-3oc3cc(O)c(O)cc23)cc1OC	·	228*	39*	-6	0	-33
C[C@H]1CN([C@@H](C)CO)S(=O)(=O)c2ccc(C3=CCCC3)cc2O[C@H]1CN(C)Cc1ccccc1	-4	·	·	·	2	·
CCCNc1nc(C)cc(-c2cc(C(=O)Nc3ccccc3)on2)n1	0	196*	-2	-1	1	-17
O=C(CC(=O)Nc1nc(C23CC4CC(CC(C4)C2)C3)cs1)NCCO	0	0	0	-7	1	-13
Nc1[nH]c(=O)ncc1F	-1	370*	-4	-3	0	0
CCN1C(=O)N[C@@H](c2cccc(C(F)(F)F)c2)[C@@H](C(=O)OC)[C@H]1C	-1	9	-4	0	1	-25
CN(C)C(=O)C[C@H]1C=C[C@H](NC(=O)NC2CCCC2)[C@@H](CO)O1	0	·	·	·	-1	·
Cc1ccccc1NS(=O)(=O)c1nnc(NC(=O)c2ccccc2F)s1	-1	0	1	3	-2	-16
CCc1ccc(-c2cc(C(=O)N3N=C(C(F)F)CC3(O)C(F)F)c3ccccc3n2)cc1 (stereo not given)	-2	174*	-4	-4	0	-42
Cc1cn2c(N)c(/C=C3\C=Nc4ccccc43)c(=O)nc2s1	·	-2	-4	-2	0	-44
CC(C)(C)c1nnc(N/N=C/c2ccccc2O)n(N)c1=O	-1	71*	0	2	·	30
CC(C)=CCNc1ncnc2c1c(C#N)cn2C1OC(CO)C(O)C1O (stereo not given)	·	-1	-2	-6	1	-1
CCOC(=O)C1Oc2ccccc2C(c2ccc(C)cc2)=C1C(=O)OC (stereo not given)	0	1	-3	39	1	-13

Source: PubChem BioAssay
